PubChem BioAssay (NCI)
The panel holds about 79,000 compounds, 15% with a hit somewhere; the sample as a whole holds those more often. Values without a mark were called inactive. Calls of active or inactive are those of the source. Rule as the data show it: active = growth inhibition above about 70%; inactive = the rest.

Key:
[1] = NCI Yeast Anticancer Drug Screen. Data for the rad50 strain (AID 155);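 also: 0% = growth of vehicle-only cultures of the same strain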; conditions: S. cerevisiae rad50 strain growth inhibition, stronger effect = higher value
Outline: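 Growth of the mutant yeast was measured after compound exposure and referenced to vehicle-treated cultures.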

[2] = NCI Yeast Anticancer Drug Screen. Data for the mec2-1 strain (AID 157); conditions: S. cerevisiae mec2-1 strain, stronger effect = higher value
Outline: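 Using mec2-1 yeast: add compound, measure growth, express inhibition versus vehicle-treated cultures.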

[3] = NCI Yeast Anticancer Drug Screen. Data for the sgs1 mgt1 strain (AID 161);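 also: 0% = growth of cultures given vehicle only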; conditions: S. cerevisiae sgs1 mgt1 strain, stronger effect = higher value
Outline: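 Compounds are added to genetically altered yeast, and growth is compared with cultures given vehicle alone to give percent inhibition.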

[4] = NCI Yeast Anticancer Drug Screen. Data for the cln2 rad14 strain (AID 165);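 also: 0% = growth equal to vehicle treated cultures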; conditions: S. cerevisiae cln2 rad14 strain, stronger effect = higher value
Outline: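 Yeast strain cln2 rad14, bearing defects in cell cycle control and DNA repair, serves as the test system; values reflect growth inhibition compared with vehicle.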

[5] = NCI Yeast Anticancer Drug Screen. Data for the bub3 strain (AID 167); conditions: S. cerevisiae bub3 mutant strain, stronger effect = higher value
Outline: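 Whole-cell yeast assay. The mutant strain was incubated with compounds, and growth inhibition was determined by comparison with vehicle-treated cells.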

[6] = NCI Yeast Anticancer Drug Screen. Data for the mlh1 rad18 strain (AID 175); conditions: S. cerevisiae mlh1 rad18 strain growth inhibition, stronger effect = higher value
Outline: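 Steps: expose repair-defective yeast to compound; measure growth; express inhibition against vehicle-treated controls.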

[7] = at 5.0 µM (retest, dose inferred, filed as 0.5)
[8] = at 50.0 µM (retest, dose inferred, filed as 5.0)

| SMILES | growth inhibition [1, 7] | growth inhibition [1, 8] | growth inhibition ([1]; at 50.0 µM) | growth inhibition [2, 7] | growth inhibition [2, 8] | growth inhibition ([2]; at 50.0 µM) | growth inhibition [3, 7] | growth inhibition [3, 8] | growth inhibition ([3]; at 50.0 µM) | growth inhibition [4, 7] | growth inhibition [4, 8] | growth inhibition ([4]; at 50.0 µM) | growth inhibition [5, 7] | growth inhibition [5, 8] | growth inhibition ([5]; at 50.0 µM) | growth inhibition [6, 7] | growth inhibition [6, 8] | growth inhibition ([6]; at 50.0 µM) |
| --- | --- | --- | --- | --- | --- | --- | --- | --- | --- | --- | --- | --- | --- | --- | --- | --- | --- | --- |
| NC(=S)N/N=C1/C(=O)c2cccc3cccc1c23 | 10% | 96% (active) | 91.8% (active) | -2% | 78% (active) | 0.1% | 1% | 80% (active) | 66.7% | -9% | 65% | -26.7% | 9% | 65% | 7.65% | 6% | 90% (active) | 70.5% (active) |
| CN(C)c1ccc(/C=C\c2c3ccccc3cc[n+]2[O-])cc1 | -4% | -1% | 70% | -5% | 0% | 3% | 0% | -12% | 17.9% | -5% | -5% | -10.2% | -6% | -11% | 21% | -10% | 8% | 14.8% |
| O=C(O)/C(=C\c1ccc(F)cc1)c1ccccc1 | -3% | -12% | 48% | -18% | -9% | 64.9% | -4% | -16% | 11.9% | 29% | 11% | 38.8% | 3% | 28% | 70.8% (active) | -12% | 9% | 50.2% |
| O=C1c2ccccc2C(=O)c2sccc21 | -97% | 91% (active) | 95.8% (active) | -36% | 51% | 84.8% (active) | -43% | 62% | 93.8% (active) | -56% | 32% | 56.3% | -36% | 90% (active) | 90.5% (active) | -75% | 92% (active) | 93.9% (active) |
| Clc1cccc(N2CCN(c3c4c(nc5ccccc35)CCCCC4)CC2)c1 | 81% (active) | 94% (active) | 93% (active) | 93% (active) | 99% (active) | 95.5% (active) | 87% (active) | 96% (active) | 95.2% (active) | 28% | 89% (active) | 93.2% (active) | 73% (active) | 93% (active) | 92.1% (active) | 92% (active) | 95% (active) | 93.9% (active) |
| CC(C)(C)C(=O)/C=C/c1ccc2ccccc2n1 | -135% | -119% | 44.4% | -48% | -51% | 51.1% | -62% | -35% | 34.5% | -66% | -75% | 8.6% | -67% | -73% | 34.1% | -126% | -120% | 77.8% (active) |
| CCOC(=O)C(NC(=O)C(CO)n1c(-c2ccccc2)c(-c2ccccc2)oc1=O)C(=O)OCC (centres undefined) | 7% | 42% | 43.6% | 2% | 19% | 26.4% | -2% | 35% | 41.5% | -1% | 51% | -1.9% | 1% | 51% | 22.2% | 1% | 20% | 53.1% |
| CCOc1cc(/C=N/NC(=S)NC23CC4CC(CC(C4)C2)C3)ccc1O | -3% | 11% | 40.6% | -5% | 30% | 40.5% | 0% | 61% | 41.3% | 49% | 16% | 45.1% | -7% | -100% | 9.55% | 1% | 29% | 47.6% |
| CCCCN(CCCC)CCCCNc1ccc(C)c2sc3ccccc3c(=O)c12 | 36% | 99% (active) | 98.7% (active) | 23% | 98% (active) | 99.2% (active) | 83% (active) | 98% (active) | 98.8% (active) | 18% | 98% (active) | 98.3% (active) | 50% | 98% (active) | 98.8% (active) | 65% | 98% (active) | 99.2% (active) |
| O=c1cc(CI)oc2ccccc12 | 34% | 99% (active) | 99.4% (active) | 57% | 99% (active) | 99.5% (active) | 46% | 99% (active) | 99.6% (active) | 20% | 100% (active) | 85.7% (active) | 45% | 99% (active) | 94% (active) | 36% | 99% (active) | 99.5% (active) |
| Oc1ccccc1C(c1ccccc1O)C(Cl)(Cl)Cl | 94% (active) | 96% (active) | 95.7% (active) | 96% (active) | 97% (active) | 98.5% (active) | 94% (active) | 96% (active) | 97.3% (active) | 97% (active) | 96% (active) | 95% (active) | 84% (active) | 96% (active) | 98.2% (active) | 91% (active) | 96% (active) | 98% (active) |
| C[C@H](CCC(=O)O)[C@H]1CC[C@H]2[C@@H]3[C@@H](O)C[C@@H]4C[C@H](O)CC[C@]4(C)[C@H]3CC[C@]12C | 14% | 97% (active) | 79.9% (active) | 7% | 96% (active) | 99% (active) | 19% | 99% (active) | 81.3% (active) | -1% | 97% (active) | 76.5% (active) | 21% | 99% (active) | 98.5% (active) | 12% | 99% (active) | 88.7% (active) |
| C/C=C/CC(C/C=C/C)C1CC[N-]CC1.C/C=C/CC(C/C=C/C)C1CC[N-]CC1.[Cl][Pt+2]([Cl])([Cl])[Cl] | 8% | 88% (active) | 97.3% (active) | -62% | 78% (active) | 98.8% (active) | 3% | 91% (active) | 98.8% (active) | 4% | 58% | 97.7% (active) | -3% | 85% (active) | 98% (active) | 7% | 88% (active) | 98.6% (active) |
| O=C(N=c1sc2ccccc2s1)N=c1sc2ccccc2s1 | 1% | 10% | 45.9% | 35% | -14% | -2.6% | 14% | -20% | 47.6% | -32% | 6% | 84% (active) | -11% | 7% | 29.6% | -20% | 10% | 50% |
| CCN(CC)CCOc1ccc(-c2nc3cc(Cl)ccc3s2)cc1 | 29% | 88% (active) | 75% (active) | 54% | 86% (active) | 35.8% | 23% | 91% (active) | 91% (active) | 31% | 84% (active) | 48% | 61% | 90% (active) | 85.7% (active) | 39% | 82% (active) | 83.3% (active) |
| CSc1cc(C(=O)O)nc(N)n1 | 4% | -4% | -5.65% | 6% | 0% | 5% | 5% | -1% | -21.6% | 8% | -1% | 28.1% | 3% | -4% | -17.1% | 4% | -4% | -12.3% |
| CC1C(c2ccc3c(c2)OCO3)c2cc3c(cc2OC1N1CCOCC1)OCO3 (centres undefined) | 28% | 49% | 21.3% | 19% | 36% | 7.3% | 17% | 38% | -18.1% | 25% | 27% | 3.7% | 27% | 28% | 18.7% | 27% | 46% | 20.3% |
| CCN(CC)CCN1C(=O)c2c(c3c4cccc(Cl)c4n(C4OC(CO)C(OC)C(O)C4O)c3c3[nH]c4c(Cl)cccc4c23)C1=O (centres undefined) | 88% (active) | 97% (active) | 84% (active) | 56% | 98% (active) | 87.3% (active) | 21% | 96% (active) | 90.5% (active) | 67% | 90% (active) | 89.5% (active) | 43% | 97% (active) | 89.2% (active) | 76% (active) | 97% (active) | 91% (active) |
